Compounds with a hit are over-represented: about 20% of the library has one in this group of screens.
Cycloheximide cs: counter-screen for Shiga toxin inhibitors: cycloheximide protein synthesis inhibition; cell reporter, cycloheximide protein synthesis inhibition counterscreen; max response, %; 300,000 tested, 12% active; AID 2314; in the data active means max response mostly above about 13%, no sharp cut-off; inactive means mostly below about 14%; further: read at 38.3 µM for the half of the compounds with a filed dose; 0% is about no effect
Pf growth 48h: P. falciparum growth inhibition at 48 hours (one generation); Potency, µM (series often up to 28.7 µM), inactives show top-dose activity change, negative = inhibition, actives largely listed as inhibitors; P. falciparum luciferase growth in erythrocytes, 48 h; 310,000 tested, 5.9% active; further: potency means the concentration at half of the fitted maximal effect; on the % scale 0 is the no-effect control and ±100 the full control effect
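Luminescence readout; reporter = integrated firefly luciferase in P. falciparum. RBC culture at 2% hematocrit, 0.1% parasitemia final, 37 C/5% CO2; decreased signal taken as growth inhibition.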
Shiga toxin inh: inhibitors of Shiga toxin in Vero cells; Vero cells, Shiga toxin protein synthesis inhibition reporter; inhibition, % at 38.7 µM; 290,000 tested, 9.2% active; in the data active means inhibition mostly above about 28%, no sharp cut-off; inactive means mostly below about 43%; further: 0% is about no effect
HCMV inh: blocks human cytomegalovirus replication; HFF cells, HCMV-luciferase reporter, 72 h; stronger effect = lower value; activity change, negative = inhibition, % at 57.5 µM; 410,000 tested, 4.5% active; in the data active means activity change below about -60%; inconclusive means no clear call, values can overlap the other calls; inactive means above about -39%; further: on the % scale 0 is the no-effect control and ±100 the full control effect
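Luciferase read-out from HCMV-luciferase-infected HFFs (MOI 1 PFU/cell) 72 h post infection at 37C; compounds added after 16 h cell attachment; activity normalized between buffer-only basal and Salinomycin (10uM) inhibitor controls.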
Pf growth 96h: P. falciparum growth inhibition at 96 hour, primary screen for plastid delayed-death inhibitors; 320,000 tested, 6.9% active; P. falciparum luciferase reporter growth, 96 h; Potency, µM (titrated, usually from 28.7 µM), without a hit: at the top dose activity change, negative = inhibition, most hits filed as inhibitors; further: potency means the concentration at half of the fitted maximal effect; on the % scale 0 is the no-effect control and ±100 the full control effect
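Infected RBCs, 2% Hct / 0.05% parasitemia final; luciferase-reporter P. falciparum; cpd 96 h, 37 C, 5% CO2; luciferase detection reagent; luminescence.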
* hit, by the source's call; ? = inconclusive; . = not tested or not shown; + = active, no number. Unless noted, the call rests on the fitted dose curve; in most records, active means well fitted inhibition curve with a large enough effect; inconclusive means small, poorly fitted or top-dose-only effect, or another doubt; inactive means no such curve, though single readings can be large or run the other way.

SMILES | Cycloheximide cs | Pf growth 48h | Shiga toxin inh | HCMV inh | Pf growth 96h
CC(=O)c1ccc(OC(=O)c2c(-c3ccccc3Cl)noc2C)cc1 | . | . | . | -2 | .
COc1ccccc1C=NNC(=O)NN=Cc1ccccc1OC | . | . | . | -38 | .
Cc1ccc(C(=O)NCC(c2ccc3c(c2)OCO3)N2CCOCC2)cc1C (centres undefined) | . | . | . | -11 | .
CCN(CC)c1ccc(C(=O)NNC(=O)c2ccc3c(=O)n4c(nc3c2)CCC4)cc1 | . | -26% | . | -10 | ?
Cc1ccc(Nc2nc(-c3cccnc3)nc3ccccc23)cc1 | 1 | 15µM* | 11 | -69* | 5%
CC1(C)Nc2ccccc2C(=O)N1c1ccc(Br)cc1 | . | . | . | 66 | .
COC(=O)CSc1nnc(Cc2ccccc2)n1-c1ccc(C)cc1 | 14* | 36% | 0 | 0 | 8%
O=C(NC1CC1)C1C2C3C4CC5C3C5C4C12 (centres undefined) | 7 | 5.9µM* | -6 | -6 | 7%
CC[n+]1ccc(/C=C2\Sc3ccccc3N2CCCS(=O)(=O)[O-])c2ccccc21 | -2 | 2% | 1 | 31 | 6%
O=C(Cn1c(=O)n(-c2ccc(F)cc2)c(=O)c2sccc21)c1ccccc1 | 6 | ? | -6 | 2 | -7%
O=C(/C=C/c1cccs1)N1CCCC1 | 16* | 36% | 46* | ? | 32%
COc1cc(NC(=O)CC2C(=O)N(c3ccccc3)C(=O)N2Cc2ccc(F)cc2)cc(OC)c1 (centres undefined) | . | . | . | -36 | .
CC1CCCN(C(=O)CN2C(=O)C(C)Oc3ccccc32)C1 (centres undefined) | -5 | -4% | -9 | -31 | 11%
CCCc1nn(C)c(C(=O)Nc2cccc(CC)c2)c1Cl | 18* | 39% | + | 7 | 58%
CC(NC(=O)CSc1n[nH]c(-c2ccccc2Cl)n1)c1nc2ccccc2[nH]1 (centres undefined) | . | . | . | 18 | .
CCC(C)(C)NC(=O)Cn1c(=O)ccc2cc(S(=O)(=O)N3CCC(C)CC3)ccc21 | . | . | . | -12 | .
O=C(CSc1cccc[n+]1[O-])N1CCCCCC1 | 1 | -4% | -15 | -3 | 22%
Cc1cc(C)n2nc(C(=O)OCC(=O)N(CC(C)C)C3CCS(=O)(=O)C3)nc2n1 (centres undefined) | . | . | . | 0 | .
C[C@H]1CN([C@@H](C)CO)C(=O)CCCn2nncc2CO[C@@H]1CN(C)S(=O)(=O)c1ccccc1 | . | . | . | 22 | .
O=C(Nc1nnc(CCc2ccccc2)s1)c1ccccc1F | 26* | 36% | 41 | 58 | 4%
O=S(=O)(c1ccccc1)c1nc(-c2ccco2)oc1NCc1ccccc1 | 9 | . | 15 | -28 | 8.3µM*
Cc1ccc(NC(=O)CCSc2ccccc2)c(C)c1 | 24* | 3% | 55* | . | ?
O=C(CSc1nnc2ccc3ccccc3n12)Nc1ccccc1Cl | . | . | . | -22 | .
Cc1ccc(NC(=O)Nc2cccn(Cc3c(F)cccc3Cl)c2=O)cc1 | -1 | -20% | 34 | 33 | 5.2µM*
Cc1cc2c(cc1C)CSC(c1c(O)ccc3ccccc13)SC2 | -2 | 12µM* | -12 | -74* | .
SMILES | Cycloheximide cs | Pf growth 48h | Shiga toxin inh | HCMV inh | Pf growth 96h
CCc1ccc(NC(=O)C(=O)N/N=C(\C)CC(=O)Nc2ccccn2)cc1 | 36* | 77% | 48* | -34 | ?
Cc1cc(C(=O)NCC2CCCCC2)ccc1[N+](=O)[O-] | 24* | 24% | 84* | 40 | 28%
CC(=O)c1cccc(NC(=O)CCn2nc(C)c(S(=O)(=O)N3CCCCC3)c2C)c1 | . | . | . | -36 | .
O=C1CC(/C=C/c2ccccn2)=Nc2ccccc2N1 | 22* | ? | 57* | ? | 0%
CCOc1ccc(C(=O)COC(=O)c2cccc(-n3cnnn3)c2)cc1 | 56* | 102% | 51* | 5 | 45%
COc1cccc(-c2csc(N3CCN(S(=O)(=O)c4ccc(F)cc4)CC3)n2)c1 | -3 | ? | 38 | ? | -5%
COc1cc(CNCC(O)c2ccccc2)ccc1OCc1ccc(Cl)nc1 (centres undefined) | 17* | . | 30 | -25 | 3.7µM*
Cc1ccc(N(CC(=O)N2CCOCC2)S(=O)(=O)c2ccccc2)cc1 | -1 | 33% | 13 | 5 | .
CCC(=O)NCCc1cc2ccc(C)cc2[nH]c1=O | 2 | 23% | 8 | 4 | 11%
Cn1cc(S(=O)(=O)N2CCc3ccccc32)cc1C(=O)Nc1ccc(Cl)cc1 | 3 | 13µM* | 3 | -12 | 33%
S=C(NCc1ccncc1)Nc1cc(Cl)cc(Cl)c1 | 1 | 13µM* | -3 | -35 | 35%
COc1ccccc1C(=O)NC(=O)Nc1ccc(-n2nc(C(F)(F)F)cc2C(F)(F)F)cc1 | . | . | . | -3 | .
OC1CCCN(CC(O)c2ccccc2)C1 (centres undefined) | -2 | 25% | 19 | -2 | 0%
COc1cccc(/C=N/N2C(=O)CSC2=S)c1O | 32* | 4% | 45* | 105 | ?
CCOC(=O)C1=C(C)N(CCCC(=O)O)C(=O)NC1c1ccc([N+](=O)[O-])cc1 (centres undefined) | -1 | -16% | -10 | -5 | ?
Cc1occc1C(=O)Nc1ccc(S(=O)(=O)N2CCCC2)cc1 | 9 | 11% | 29* | -6 | 0%
COc1cccc(NC(=O)Cn2nnc(C(=O)NCc3ccc4c(c3)OCO4)c2N)c1 | -1 | 17% | -4 | -23 | -11%
O=C(c1ccc2oc(Cc3ccc(Cl)cc3)nc2c1)N1CC[C@H](O)C1 | 6 | -11% | 2 | -29 | 7%
Fc1ccccc1CNc1ncnc2sccc12 | -3 | 7% | -4 | -15 | 23%
CCOc1ccc2cc(C#N)c(SCC(=O)NC(C)CC)nc2c1 (centres undefined) | -2 | 3% | -22 | . | 7.4µM*
O=C(COC(=O)C12CC3CC(CC(C3)C1)C2)Nc1ccccc1F | 19* | 56% | 13 | 17 | 99%
CCOC(=O)C/C(C)=N/NC(=O)Nc1ccccc1 | 40* | 6% | + | 6 | -30%
Cc1ccc(N(CC(O)Cn2c3ccccc3c3ccccc32)S(C)(=O)=O)cc1 (centres undefined) | 5 | . | 2 | 59 | ?
O=C(CSc1ccccc1F)NCC(c1ccco1)N1CCCCC1 (centres undefined) | . | . | . | -10 | .
COC(=O)[C@]12CCCCC=C1N(CCC1=CCCCC1)C(=O)[C@H](CC(=O)NCc1ccccc1)C2 | . | . | . | 3 | .
SMILES | Cycloheximide cs | Pf growth 48h | Shiga toxin inh | HCMV inh | Pf growth 96h
Cc1c(C)n(Cc2ccccc2)c2ncnc(N)c12 | 1 | -4% | 28 | -60* | ?
O=C(c1cc(-c2ccncc2)nc2ccccc12)N1CCN(S(=O)(=O)/C=C/c2ccccc2)CC1 | 0 | 1.9µM* | -18 | 16 | ?
CCOC(=O)c1ccccc1NC1CC(=O)N(c2ccccc2C)C1=O (centres undefined) | -1 | 6% | 33 | -14 | ?
COc1ccc(CNC(=O)CN2C(=O)CSc3ccc(S(=O)(=O)N4CCC(C)CC4)cc32)cc1 | . | . | . | -18 | .
O=C(Cn1c(-c2ccccc2)c[n+]2ccsc12)c1ccccc1 | 3 | ? | -2 | -62* | ?
Cc1ccc(-n2c(C)cc(C(=O)Cn3nc(C(=O)O)c4ccccc4c3=O)c2C)cc1 | 19* | 9% | 42* | ? | ?

Assay outcomes from PubChem.
